# A selection: hits, their analogues and other compounds. The true share with any hit is near 9.2%.
# SMN2 splice up: enhancers of SMN2 splice variant expression | Potency, µM (series often up to 46.1 µM), inactives show at the highest dose activity change, positive = activation, usual class: activators | HEK293 SMN2-luciferase splicing reporter, luminescence, 30-36 h | actives 2.8% (n = 210,000); note: % of control where 0% means no effect; nearly all actives have a fitted effect of over 55% in size
#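 qHTS luciferase splicing reporter: luminescence rises when SMN2 exon 7 is included in transfected HEK293 cells. Compound exposure lasted 30-36 h at 37C, with 4.5 mM final sodium butyrate as control, followed by a ONE-Glo read.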
# NPC1 promoter act: activates the NPC1 promoter. Potency, µM (series often up to 9.22 µM), for inactives: at the highest dose activation, actives largely listed as activators. actives 2.4% (n = 320,000). AID 485313. Huh7 NPC1 promoter luciferase reporter, 24 h; note: % of control where 0% means no effect; nearly all actives have a fitted effect of over 60% in size
#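 Huh7 reporter cells (NPC1 promoter driving luciferase) are dosed with compound for 24 h at 37 °C, 5% CO2; luciferase detection reagent is then added and luminescence measured after 10 min at ambient temperature.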
# FLuc counter: inhibits or activates purified firefly luciferase, miR-21 counter-screen; actives 6.9% (n = 360,000); Potency, µM (top dose mostly 57.5 µM), inactives show at the highest dose activity change, negative = inhibition, actives largely listed as inhibitors; purified FLuc, Km substrates, luminescence inhibition; P08659;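 note: plate controls were vehicle for no effect and reference inhibitor for full effect; nearly all actives have a fitted effect of over 55% in size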
# Target sequence (P08659 whole entry, looked up): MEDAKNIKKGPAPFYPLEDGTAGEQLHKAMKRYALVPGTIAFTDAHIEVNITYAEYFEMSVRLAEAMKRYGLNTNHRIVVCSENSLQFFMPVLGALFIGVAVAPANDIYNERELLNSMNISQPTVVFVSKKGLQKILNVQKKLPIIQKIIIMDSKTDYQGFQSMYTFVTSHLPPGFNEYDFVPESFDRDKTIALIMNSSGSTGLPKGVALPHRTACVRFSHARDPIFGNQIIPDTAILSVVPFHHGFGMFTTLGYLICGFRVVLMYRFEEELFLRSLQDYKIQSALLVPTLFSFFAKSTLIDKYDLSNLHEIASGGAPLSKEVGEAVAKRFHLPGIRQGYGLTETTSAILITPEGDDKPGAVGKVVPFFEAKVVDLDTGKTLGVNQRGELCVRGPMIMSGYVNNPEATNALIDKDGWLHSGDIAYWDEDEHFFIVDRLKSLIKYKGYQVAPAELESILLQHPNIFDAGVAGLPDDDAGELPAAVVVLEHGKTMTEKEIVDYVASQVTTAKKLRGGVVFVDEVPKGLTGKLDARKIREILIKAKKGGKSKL
#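 Purified P. pyralis luciferase, 10 nM final, with Km-level 10 uM D-luciferin and 10 uM ATP in 50 mM Tris acetate pH 7.5, 10 mM Mg acetate, 0.01% Tween-20, 0.05% BSA; 6-point qHTS titration about 60 µM downward; luminescence read.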
# Rab9 promoter act: activators of Rab9 promoter. Huh7 Rab9 promoter-luciferase reporter, luminescence, 24 h. Potency, µM (highest dose often 9.22 µM), inactives show at the highest dose activation, negative = inhibition, hits mostly activators. actives 2.8% (n = 320,000); note: % of control where 0% means no effect; nearly all actives have a fitted effect of over 60% in size
#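 Huh7 cells stably carrying Rab9 promoter–luciferase reporter, plated 1500 cells/well, compound added after 2 h and incubated 24 h at 37 °C; luciferase luminescence then read after 10 min with detection reagent.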
# ELG1 genotox: genotoxicity induction in ELG1-luciferase HEK293T cells; actives 1.3% (n = 330,000); HEK293T ELG1-luciferase reporter, luminescence, 16 h; AID 504466; Potency, µM (top dose mostly 46 µM), inactives show top-dose activity change, positive = activation, actives largely listed as activators; note: % of control where 0% means no effect; nearly all actives have a fitted effect of over 60% in size
#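 Cells (2,000/well) expressing the ELG1-luciferase fusion are dosed by pin tool and kept 16 hr at 37 °C, 5% CO2. Signal comes from ONE-Glo luciferase reagent after 30 min at room temperature.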
# ELG1 repair inh: inhibitors of ELG1-dependent DNA repair in HEK293T cells. HEK293T ELG1-luciferase reporter, luminescence, 16 h; DNA damage induced by 5-fluorouridine. Potency, µM (doses to about 46.1 µM), without a hit: top-dose activity change, negative = inhibition, hits mostly inhibitors. actives 2.3% (n = 330,000). AID 504467; note: % is set by controls: 0 for no effect and ±100 for the full control effect; nearly all actives have a fitted effect of over 55% in size
#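 5-Fluorouridine DNA damage + compound/DMSO, 2,000 cells/well, 16 h, 37 °C/5% CO2. ONE-Glo, 30 min RT, luminescence. Readout = decrease in reporter signal.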
# Active calls of the source: *; ? = inconclusive; nt = not tested or not shown; [ ] = another dose, or the depositor's remark. Calls come from the whole dose curve; as a rule, active = well fitted curve in the direction sought with a large enough effect; inconclusive = small, poorly fitted or top-dose-only effect, or another doubt; inactive = no such curve, though single readings can be large; an effect the other way counts as inactive or inconclusive. Potency is the fitted concentration of half-maximal effect.
SMILES,SMN2 splice up,NPC1 promoter act,FLuc counter,Rab9 promoter act,ELG1 genotox,ELG1 repair inh
Cc1cc(SCC(=O)N2CCC(c3noc4ccc(F)cc34)CC2)nc2ccccc12,-38%,-7%,-3%,-9%,-16%,21µM*
COc1ccc(N2CCN(C(=O)c3cnn(-c4ccc(F)cc4)c3-n3cccc3)CC2)cc1,nt,nt,1%,nt,nt,nt
O=C(Nc1ccsc1C(=O)O)c1ccccc1,nt,6%,24µM*,12%,12%,?
CCOC(=O)c1c(C)[nH]c(CCC(=O)NCc2cc(OC)c(OC)c(OC)c2)c1C,nt,nt,-3%,nt,nt,nt
CCOC(=O)c1cc2c(=O)n3ccccc3nc2n(CC2CCCO2)c1=NC(=O)c1ccc(OC)cc1OC (centres undefined),5%,nt,-8%,nt,nt,nt
CCOc1ccc(C(=O)CSc2nnc3ccccn23)cc1,-2%,2µM*,3µM*,1.1µM*,21µM*,?
CSCCC(NC(=O)/C(=C/c1ccc(F)cc1)NC(C)=O)C(=O)O (centres undefined),-7%,1%,0%,4%,0%,7%
COc1ccc(-c2nc3ccccc3o2)cc1NC(=O)COc1cc(C)cc(C)c1,nt,nt,-6%,nt,nt,nt
COc1cccc(NC(=O)c2ccccc2-c2ccccc2C(=O)O)c1,nt,-2%,1%,1%,-2%,-18%
COc1ccc2c(c1)CC/C(=C/c1ccco1)C2=O,18µM*,2.2µM*,0.67µM*,3.5µM*,?,?
CCC(=O)C1=C(c2ccc(F)cc2)N(C(=O)CC)n2c(nnc2-c2ccc(OC)cc2)S1,nt,nt,0%,nt,nt,nt
CN(C)CCN1C(=O)c2ccccc2N(C)c2ccccc21,-1%,nt,nt,nt,nt,nt
CC1CCc2sc(C(=O)Nc3ccc(C(N)=O)cc3)cc2C1 (centres undefined),nt,?,2.4µM*,25%,?,?
COc1ccc(C(=O)Nc2ccc3nc(N4CCOCC4)sc3c2)cc1OC,nt,2%,?,0%,4%,?
CCC(C)OC(=O)n1ccc(C(=O)Nc2nccs2)n1 (centres undefined),41%,0%,17µM*,4%,7%,?
O=[N+]([O-])c1c(Nc2ccccc2O)cc(Cl)c2nonc12,nt,-44%,-20%,-29%,-17%,26µM*
Cc1nc2ccc(NC(=O)CCS(=O)(=O)c3ccccc3)cc2s1,16µM*,24%,?,28%,15%,?
CC1CCc2sc(C(=O)NNS(=O)(=O)c3ccc(F)c(F)c3F)cc2C1 (centres undefined),nt,0%,11µM*,0%,6%,?
COC(=O)NCC(c1cccnc1)N1CCN(c2ccc(F)cc2)CC1 (centres undefined),nt,nt,-2%,nt,nt,nt
Cc1nc2ccc(NC(=O)c3cccs3)cc2s1,nt,3.5µM*,17µM*,2.5µM*,?,?
C=CC[C@@H](CC(=O)N(CCO)Cc1ccccc1)C(=O)N[C@@H](C)COC(=O)[C@@H](CC=C)Cc1ccc(F)cc1,nt,nt,nt,nt,-6%,18µM*
O=C(OCc1csc(-c2ccccc2)n1)C1=NN(c2ccccc2)C(=O)CC1,nt,12%,?,14%,9%,?
COc1ccc2c(C)cc(N3CCOCC3)nc2c1,13%,21%,?,24%,8%,?
CCOc1ccccc1C(=O)Nc1ccc(NC(=O)c2ccccc2)cc1,nt,-1%,1%,10%,16%,8%
COc1ccc(C(=O)Nc2ccc(SC(F)F)cc2)cc1,?,2.2µM*,3µM*,0.79µM*,?,?
CCc1ccccc1NC(=O)C(C)n1c(=O)cc(C)c2c(C)nn(-c3ccccc3)c21 (centres undefined),nt,nt,-3%,nt,nt,nt
